# TEAD-YAP block = TEAD-YAP interaction inhibition; HEK-TIYL cells, TEAD-Gal4/YAP UAS-luciferase luminescence; actives 1.4% (n = 640,000); inhibition, % at 9.12 µM; in the data active = inhibition above about 32%;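 also: 0% = median of test compound wells and 100% = reference inhibitor wells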
# GPR151 activ = activators of human GPR151. actives 1% (n = 650,000). AID 1508602. activation, % at 11.2 µM. Q8TDV0. PathHunter beta-arrestin GPR151 cells, luminescence; in the data active = activation above about 4.9%;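 also: 0% = median of compound wells and 100% = cells with positive control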
# Target sequence (Q8TDV0 whole entry, looked up): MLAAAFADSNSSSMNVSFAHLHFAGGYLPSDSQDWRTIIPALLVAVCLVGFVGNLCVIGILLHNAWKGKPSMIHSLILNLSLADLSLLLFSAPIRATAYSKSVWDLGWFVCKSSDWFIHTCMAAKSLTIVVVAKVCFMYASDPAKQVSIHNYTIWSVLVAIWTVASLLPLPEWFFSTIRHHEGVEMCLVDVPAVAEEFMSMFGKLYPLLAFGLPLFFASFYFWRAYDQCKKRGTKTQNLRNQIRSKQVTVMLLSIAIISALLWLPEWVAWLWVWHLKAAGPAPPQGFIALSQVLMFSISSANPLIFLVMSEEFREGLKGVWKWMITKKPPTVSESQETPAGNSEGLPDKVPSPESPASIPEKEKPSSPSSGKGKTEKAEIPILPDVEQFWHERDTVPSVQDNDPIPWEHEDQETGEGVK
# FBW7 act = activators of human E3 ligase FBW7. AID 1259310. normalized activity (activation), % at 26.1 µM. Q969H0. actives 0.13% (n = 650,000). AlphaScreen FBW7–phospho-cyclin E peptide binding, activator screen; in the data active = normalized activity above about 1.9%;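 also: purified mutant Fbw7 with reduced substrate affinity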
# MITF inh = inhibitors of human MITF. AlphaScreen MITF homodimerization, bead proximity signal. actives 0.91% (n = 650,000). O75030. inhibition, % at 2.6 µM; in the data active = inhibition above about 50%;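 also: 0% = vehicle wells with protein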
# Active calls of the source: *; i = inactive. An excerpt weighted towards active compounds, which were near 3.5% of everything screened.
SMILES,TEAD-YAP block,GPR151 activ,FBW7 act,MITF inh
COCCNc1ccc2ncc(-c3cccc(NC(C)=O)c3)n2n1,56*,0,0,6
CCCCc1cc(=O)oc2c(C)c(O)ccc12,21,0,0,4
Nc1ccc2nc(/C=C/c3nc4ccc(N)cc4[nH]3)[nH]c2c1,16,2,0,20
COc1ccc2oc(-c3ccc(Cl)cc3)cc(=O)c2c1,-29,0,0,5
CCn1c(=NC(=O)c2ccco2)sc2cccc(F)c21,-36,1,0,5
CCC(C(=O)Nc1ccc(O)cc1C(=O)O)c1ccccc1 (stereo unspecified),2,2,0,-2
Cc1c(Br)c(C(F)(F)F)nn1CC(=O)NCc1ccc(F)cc1C(F)(F)F,36*,-1,0,-1
COc1cc(S(=O)(=O)NCc2ccncc2)ccc1Cl,40*,3,0,17
CCN(CC)C(=O)C1CCCN(c2cccc(C(=O)NC3CCN(Cc4ccccc4)CC3)n2)C1 (stereo unspecified),-5,0,0,-15
O=C(NC1CCCCCCC1)c1cccc(N2CCCC2=O)c1,46*,0,0,-8
CS(=O)(=O)N(CC(=O)Nc1ccc(Cl)c(Cl)c1)c1ccc2c(c1)OCO2,-1,0,1,-1
C=C(C)CN1CCN(c2c(Cl)cccc2NC(=O)c2ccc(Br)o2)CC1,-5,1,0,6
O=C(NCc1ccccc1)NC1(C(=O)N2CCN(c3ncccn3)CC2)CCCCC1,-8,0,0,4
Cc1c(NC(=O)CSc2ccccc2)c(=O)n(-c2ccccc2)n1C,8,2,0,-29
Nc1cccc(-c2nc(NCCCN3CCCC3=O)c3ncn(-c4ccsc4)c3n2)c1,62*,0,0,13
COc1ccccc1N1CCN(Cc2cc(Cl)c3cccnc3c2O)CC1,32*,-3,-1,42
CCOc1ccc(N(C(=O)c2ccco2)C(C(=O)NC2CCCC2)c2ccncc2)cc1 (stereo unspecified),-1,-1,0,17
Cc1ccc2ccc(S(=O)(=O)N3CCCCC3)cc2c1,-1,2,0,-7
CC(=O)Nc1cc(C)nn1-c1nc2ccccc2[nH]1,16,2,0,5
O=C(O)CSc1nnc(C2CC2)n1Cc1ccccc1,-8,-2,0,7
CC1CCN(C(=O)c2c[nH]c3ccc(S(=O)(=O)N4CCc5ccccc5C4)cc3c2=O)CC1,17,-1,0,-8
COc1cc(S(=O)(=O)NCc2cccnc2)ccc1Cl,8,-1,0,1
CN1C(=N)N(c2nc(N(C)C)nc(N(C)C)n2)CC1=O,2,1,0,-3
CN(C)CC(=O)Nc1ccc(Cl)cc1Cl,2,-1,0,2
COc1ccccc1-c1csc(NC(=O)c2cc(OC)c(OC)c(OC)c2)n1,12,0,0,i
SMILES,TEAD-YAP block,GPR151 activ,FBW7 act,MITF inh
O=C(N/N=C/C=C\c1ccco1)c1ccncc1,3,1,0,18
Cc1cnc(Nc2ccc(N3CCOCC3)cc2)nc1Nc1ccc2c(c1)OCO2,80*,4,0,18
Oc1ccc(CCNc2nc(N3CCN(c4ccccn4)CC3)nc3c2ncn3-c2ccsc2)cc1,53*,3,0,11
C=CCOc1cccc(/C=C2\C(=O)N(CCc3ccc(OC)c(OC)c3)C(C)=C2C(=O)OC)c1,-13,0,0,61*
COc1ccc(-c2cc(=O)oc3cc(O)c(Cl)cc23)cc1,20,1,0,-5
O=C1CCCN1CCCNc1nc(Nc2ccc(N3CCOCC3)cc2)nc2c1ncn2-c1ccsc1,59*,-1,0,-1
Cc1ccc(-c2nnc(Cn3c(C)nc4ccccc43)o2)cc1,58*,-1,0,-16
O=C(N/N=C/c1cc([N+](=O)[O-])ccc1O)C(=O)Nc1ccccc1OC(F)(F)C(F)F,8,-1,0,2
O=C1/C(=C\C=C/c2ccco2)C(C(F)(F)F)=NN1c1ccccc1,5,-1,0,65*
CCCCc1ccc(-c2nc3ccccc3c(=O)n2NCc2c(F)cccc2Cl)cc1,-3,1,0,-6
O=c1[nH]c2ccc(S(=O)(=O)NCCCO)cc2[nH]1,5,0,1.9*,21
COc1cccc(NC(=O)C(=O)NCC2CCCN2S(=O)(=O)c2ccccc2)c1 (stereo unspecified),-55,2,0,-5
CCOC(=O)c1c(C)[nH]c(C(=O)N/N=C\c2ccc([N+](=O)[O-])cc2)c1C,41*,-1,0,5
CC(C)Sc1ccc(C(=O)Nc2nccs2)cc1,55*,-6,0,20
O=[N+]([O-])c1cccc(/C=N/Nc2ccccn2)c1O,78*,4,0,94*
Cn1c(SCC#N)nnc1-c1cccc([N+](=O)[O-])c1,32*,-2,0,-5
O=S(=O)(N/N=C1\CC(c2ccccc2)Oc2ccccc21)c1ccccc1 (stereo unspecified),16,2,2.7*,-13
O=C(Cc1ccc(N2CCC(NCCn3ccnc3)CC2)cc1)NCc1ccccc1,47*,1,0,5
N#Cc1c(NC(=O)C2CC2c2ccccc2)sc2c1CCC2 (stereo unspecified),43*,3,0,-16
CC(=O)c1cccc(-c2cc(Nc3ccc(N4CCOCC4)cc3)nc(N)n2)c1,46*,-3,0,0
O=C(O)c1c(CNCc2ccco2)c2ccccc2n1Cc1ccc(Cl)cc1,4,1,0,13
COC(=O)C1=NN(C(=O)Cc2ccccc2)C(O)(C(C)(C)C)C1 (stereo unspecified),-1,0,2.0*,16
O=C(NCCc1ccc(F)cc1)C(=O)Nc1cccc(Cl)c1,11,0,0,6
COCCOC(=O)c1ccc(NC(=O)c2ccc(OC)cc2)cc1,-2,0,0,7
Oc1c(Cl)cc(CN2CCOCC2)c2cccnc12,86*,0,-1,100*
c1cc(-n2cnc3c(Nc4ccc(N5CCOCC5)cc4)nc(N4CCC(N5CCOCC5)CC4)nc32)cs1,37*,-3,0,8
OCc1ccc(-c2cnn3c(N4CCC(O)CC4)ccnc23)cc1,-45,-1,0,13
CCOC(=O)/C(=N\Nc1ncnc2ccccc12)c1cccs1,36*,-10,0,-3
O=C(c1ccccc1)c1ccc(C(=O)N2CCN(c3ccccc3)CC2)o1,-29,0,0,-4
COc1ccc(S(=O)(=O)/N=C2/C=C(Nc3ccccc3OC)C(=O)c3ccccc32)cc1,-3,-2,0,57*

# High-throughput results as filed in PubChem BioAssay.
